From PubChem BioAssay AID651650 (Sanford-Burnham Center for Chemical Genomics, 2012)

Molecular target: Neuropilin-1 (Homo sapiens) (UniProt O14786)
Assay: blockers of CendR peptide binding to NRP-1 – biochemical, FP and AlphaScreen panel, dose response (AID 651650)
Details: NRP-1 b1b2 / RPARPAR peptide binding, FP or AlphaScreen; run 1, at 100 µM (top of the series)

Sequence of Neuropilin-1 (Homo sapiens) (O14786 whole entry, looked up): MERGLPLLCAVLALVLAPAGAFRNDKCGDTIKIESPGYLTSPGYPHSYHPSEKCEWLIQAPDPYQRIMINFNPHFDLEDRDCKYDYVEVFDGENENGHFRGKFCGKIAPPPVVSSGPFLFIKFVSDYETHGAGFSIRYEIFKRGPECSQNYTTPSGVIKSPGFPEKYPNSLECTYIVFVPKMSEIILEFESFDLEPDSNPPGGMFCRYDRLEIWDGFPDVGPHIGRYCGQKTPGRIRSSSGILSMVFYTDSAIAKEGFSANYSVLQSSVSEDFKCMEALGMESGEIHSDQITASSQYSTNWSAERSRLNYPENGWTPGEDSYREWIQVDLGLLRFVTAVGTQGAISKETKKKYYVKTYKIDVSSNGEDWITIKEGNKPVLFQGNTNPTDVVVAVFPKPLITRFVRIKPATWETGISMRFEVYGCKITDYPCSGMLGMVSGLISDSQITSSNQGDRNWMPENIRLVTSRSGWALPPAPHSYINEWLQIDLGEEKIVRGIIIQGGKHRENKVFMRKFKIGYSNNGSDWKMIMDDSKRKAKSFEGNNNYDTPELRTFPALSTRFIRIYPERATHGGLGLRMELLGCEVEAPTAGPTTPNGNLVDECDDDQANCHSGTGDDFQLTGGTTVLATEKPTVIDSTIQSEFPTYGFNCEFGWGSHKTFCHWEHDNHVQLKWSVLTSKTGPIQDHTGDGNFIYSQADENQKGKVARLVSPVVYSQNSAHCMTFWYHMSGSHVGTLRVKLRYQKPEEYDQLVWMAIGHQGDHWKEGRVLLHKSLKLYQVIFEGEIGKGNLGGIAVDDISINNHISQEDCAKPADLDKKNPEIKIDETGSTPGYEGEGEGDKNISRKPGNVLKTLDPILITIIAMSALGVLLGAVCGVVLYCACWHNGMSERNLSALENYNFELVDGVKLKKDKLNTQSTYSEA

Q: With Cc1cc(N/C(=N/S(=O)(=O)c2cc(F)ccc2F)c2ccccc2)n(-c2ccccc2)n1 as the compound, how does the inhibition read?
A: -9.15%

Q: How did the inhibition turn out when CC(=O)C(=Cc1ccc(Cl)cc1)C(=O)c1ccccc1 was run?
A: 27.1%

Q: How did the inhibition turn out when CSCCC(NC(=O)c1ccc(Cl)cc1Cl)C(=O)NCC(c1cccs1)N(C)C (stereo not drawn) was run?
A: 31.9%

Q: With CC(=O)NC(c1cccc(F)c1)c1nc(-c2cccc(C(F)(F)F)c2)cs1 (stereo not drawn) as the compound, how does the inhibition read?
A: 9.72%

Q: How did the inhibition turn out when CC(=O)c1ccc(OCC(=O)Nc2nnc(C3CC3)s2)cc1 was run?
A: -27.1%

Q: How did the inhibition turn out when COC(=O)n1c(=O)oc2ccccc21 was run?
A: 50%

Q: How did the inhibition turn out when Nc1ccc(C#Cc2c(-c3ccsc3)oc3ccc(N4CCOCC4)cc23)cc1 was run?
A: 28.3%

Q: For FC(F)(F)c1cc(C(F)(F)F)c2ccc(Oc3ccccc3)nc2n1, which inhibition is on record?
A: 22.5%

Q: COc1ccncc1-c1csc(C(O)c2ccccc2)n1 (stereo not drawn) was tested. Which inhibition did it give?
A: 3.78%

Q: CCOC(=O)N1CCN(C(=O)c2cc(COc3ccc(OC)cc3Cl)on2)CC1 was tested. Which inhibition did it give?
A: 37.8%

Q: For Cc1cc2cc(CNC(=O)c3ccco3)ccc2n1C, which inhibition is on record?
A: 40.6%

Q: With CN(C(=O)COC(=O)c1nc(-c2ccccc2)n(-c2ccccc2)n1)C1CCS(=O)(=O)C1 (stereo not drawn) as the compound, how does the inhibition read?
A: -0.283%

Q: C=CCn1c(SCC(=O)Nc2ncc(Cc3ccc(Br)cc3)s2)nnc1-c1ccncc1 was tested. Which inhibition did it give?
A: 42%

Q: Which inhibition does the source give for Cc1ccc(C(=O)OCC(=O)c2ccc(Cl)s2)s1 here?
A: 32%

Q: Which inhibition does the source give for c1ccc(OCCCN2CCCC2)cc1 here?
A: 53.9%

Q: For CCOC(=O)Cc1cnc(NC(=O)NC(C(=O)OCC)(c2ccccc2)C(F)(F)F)s1 (stereo not drawn), which inhibition is on record?
A: 99.2%

Q: How did the inhibition turn out when COc1cccc(-c2ccc3c(c2)N(Cc2ccccc2OC)C(=O)C(C)S3)c1 (stereo not drawn) was run?
A: -18.6%

Q: CSc1nc2ccccc2c(=O)n1C1CCOC(C)(C)C1 (stereo not drawn) was tested. Which inhibition did it give?
A: 19.3%
